According to PubChem BioAssay AID1626 (SRMLSC, 2009):
Among all 220,000 compounds or so, about 2,000 (0.91%) were called active. Inconclusive results (about 2%) are left out. Only a sample is shown. Measured potencies and affinities stand elsewhere. A number with no mark means an inactive call. No stated cut-off is given here; in the data, inconclusive means inhibition above about 80% without an active follow-up result; inactive means below that; test concentration not stated here.

Assay: M. tuberculosis H37Rv growth inhibitors, H37Rv strain (AID 1626);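 further: bacteria incubated seven days before Alamar blue readout; 0% = bacteria only wells and 100% = bacteria with antibiotic wells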
Conditions: active compounds read high, concentration not given here
With `COc1ccc(NC(=O)C(=O)N/N=C(\C)CC(=O)Nc2ccccn2)c(OC)c1` the inhibition was -16.2%.
For `NS(=O)(=O)c1ccc(NC(=O)CCC2CCCCC2)cc1`, the inhibition was -3.12%.
`CC1CCN(C(=O)CCc2ccc(Oc3cc([N+](=O)[O-])cc([N+](=O)[O-])c3)cc2)CC1` showed an inhibition of 71.9%.
Work on `O=C(CCc1ccc(Oc2cc([N+](=O)[O-])cc([N+](=O)[O-])c2)cc1)N1CCCCC1` yielded an inhibition of 3.78%.
`CC1(C)S/C(=N/N=C/c2ccco2)NC1=O` showed an inhibition of 3.45%.
Work on `CCOc1ccc(-n2c(N)c(C(=O)N3CCN(C)CC3)sc2=S)cc1` yielded an inhibition of 2.86%.
With `CN(C)S(=O)(=O)N1CCN(c2ccc([N+](=O)[O-])c(N3CCOCC3)c2)CC1` the inhibition was 6.14%.
In the case of `Cc1c(O)ccc(-c2n[nH]c(C(=O)O)c2-c2nc3ccccc3s2)c1O`, the inhibition is reported as -16.8%.
With `O=C(CC(Sc1n[nH]c(-c2ccccc2)n1)c1ccccc1)NCc1ccccc1` (stereo not given) the inhibition was -4.33%.
With `O=C(NCc1c(F)cccc1F)c1cc(COc2c(F)cccc2F)on1` the inhibition was 4.13%.
Work on `COC(=O)OCC12CCC(O1)C1(C)C(=O)OCC21` (stereo not given) yielded an inhibition of 2.41%.
`COC(/C=C/Nc1ccc(Br)cc1)=C(C#N)C#N` gave an inhibition of -3.61%.
For `CC1CCN(CCC(=O)NN)CC1`, the inhibition was 1.23%.
Molecule `CCOC(=O)/C(C#N)=N/Nc1ccccc1OC` has an inhibition of 12.6%.
With `COc1ccc(-c2cc(C3CCN(c4cc(Cl)nc(N)n4)CC3)[nH]n2)cc1` the inhibition was 4.7%.
`Nc1nc(Cl)cc(N2CCC(c3cc(-c4ccc(Cl)cc4Cl)n[nH]3)CC2)n1` gave an inhibition of 8.57%.
Molecule `O=c1c2c3c(sc2nc2n1N=C(c1cccs1)CS2)CCCC3` has an inhibition of 3.06%.
With `CC(=O)Nc1ccc(S(=O)(=O)N2CCN(CCN3CCOCC3)CC2)cc1Cl` the inhibition was -2.42%.
Work on `O=C(CCc1ccccc1)Nc1nc2c(F)cc(F)cc2s1` yielded an inhibition of 12.2%.
Work on `O=C(Nc1nc2ccc(F)cc2s1)c1cccs1` yielded an inhibition of -2.98%.
Molecule `O=C(Nc1nc(-c2cc(F)ccc2F)cs1)C1=NN(c2ccccc2)C(=O)CC1` has an inhibition of 8.23%.
`O=C(NNc1nc2c(F)cc(F)cc2s1)c1ccccc1` gave an inhibition of 6.46%.
`O=C(Nc1nc2ccccc2s1)c1ccc(F)cc1` gave an inhibition of 2.23%.
With `Cc1onc(-c2ccccc2)c1C(=O)Nc1nc(-c2cc(F)ccc2F)cs1` the inhibition was -3.02%.
Molecule `S=C(NCC1CCCO1)Nc1ccccc1Cl` (stereo not given) has an inhibition of -6.63%.
`CC(C)(C)C(O)(CC#CCN1CCCC1)c1ccccc1` (stereo not given) showed an inhibition of -4.05%.
Work on `O=C(NCC1OCCc2ccccc21)C1COc2ccccc2O1` (stereo not given) yielded an inhibition of 9.06%.
Molecule `Cc1cccc(NC(=O)C2(c3cccs3)CCOCC2)n1` has an inhibition of -3.03%.
For `CCn1c(=O)cc(N2CCN(C(=O)c3ccco3)CC2)[nH]c1=O`, the inhibition was 11.9%.
In the case of `O=C(COC(=O)C1CC1)Nc1ccc2[nH]c(=O)[nH]c2c1`, the inhibition is reported as 1.3%.
With `COC(=O)CSc1cc(C)nc2ccc(OC)cc12` the inhibition was 10.7%.
For `CCOC(=O)CSc1cc(C)nc2ccc(OC)cc12`, the inhibition was -0.58%.
In the case of `CCCCOC(=O)C1=C(C)Nc2ncnn2C1c1cccc(OC)c1` (stereo not given), the inhibition is reported as -2.89%.
With `Cc1[nH]c2ccccc2c1/C=N/NC(=O)CNC(=O)c1ccccc1` the inhibition was -7.99%.
Work on `Cc1cc(C)n(CC(C)NCc2cn[nH]c2-c2ccc(C)c(C)c2)n1` (stereo not given) yielded an inhibition of 1.18%.
With `CC1=C(/C=C/C(C)=C/C=C/C(C)=C\C(=O)O)C(C)(C)CCC1` the inhibition was -10.9%.
`CC1=C(/C=C/C(C)=C/C=C/C(C)=C/C(=O)O)C(C)(C)CCC1` showed an inhibition of -5.32%.
With `CN(C)c1ccc(N=Nc2ccccc2C(=O)OCC(=O)NC2CCCC2)cc1` the inhibition was 46%.
`CN(C)c1ccc(N=Nc2ccccc2C(=O)OCC(=O)N(C)C2CCCCC2)cc1` gave an inhibition of 27.3%.
Molecule `Nc1cc(C(=O)c2cccs2)ccc1Cl` has an inhibition of -7.59%.
In the case of `Cc1ncc([N+](=O)[O-])n1CC(=O)NC(C)(C)C`, the inhibition is reported as -1.73%.
In the case of `CC(=O)N/C(=C\c1ccc(F)cc1)C(=O)N(C)C`, the inhibition is reported as -5.54%.
Molecule `COc1ccc(N2CCN(C(CNC(=O)c3cccc(Cl)c3)c3cccnc3)CC2)cc1` (stereo not given) has an inhibition of -9.59%.
For `OC(CNCCc1ccccc1)COc1ccc(OCC(O)CNCCc2ccccc2)cc1` (stereo not given), the inhibition was -6.51%.
Work on `COc1ccc(CCNCC(O)COc2cccc(Br)c2)cc1` (stereo not given) yielded an inhibition of -1.52%.
In the case of `CCN(CC)S(=O)(=O)c1ccc(N2CCOCC2)c(NC(=O)c2cccc3ccccc23)c1`, the inhibition is reported as 11.2%.
With `CC1CN(C(=O)c2cccc(S(=O)(=O)N3CCOCC3)c2)CC(C)O1` (stereo not given) the inhibition was -11.8%.
Work on `Cc1ccccc1-n1ncc(C(C)NC(=O)c2ccccc2)c1C` (stereo not given) yielded an inhibition of -0.68%.
Molecule `O=C(NCc1ccccc1)NC(=O)c1ccccc1` has an inhibition of -2.58%.
In the case of `COCCN=C1Sc2nc3cc(C)c(C)cc3cc2CN1Cc1cccs1`, the inhibition is reported as 10%.
With `COCCN=C1Sc2nc3ccc(C)cc3cc2CN1Cc1ccco1` the inhibition was -8.23%.
In the case of `Cc1c(-n2cc(C(=O)O)c(=O)c3cc(F)c(N4CCCC4)c(F)c32)c(=O)n(-c2ccccc2)n1C`, the inhibition is reported as 3.58%.
Molecule `O=C(O)c1cn(-c2ccc(F)c(F)c2)c2c(F)c(F)c(F)c(F)c2c1=O` has an inhibition of 6.77%.
With `COC(=O)c1c(N2C(=O)[C@H]3[C@@H](C2=O)[C@]2(C(=O)Nc4c2ccc(C)c4C)N2CCC[C@@H]32)sc(C)c1C` the inhibition was 4.68%.
`CN(C)c1ccc(/C=N/N=C(N)N)cc1[N+](=O)[O-]` gave an inhibition of -2.01%.
With `O=c1c2cc(NC(=S)N3CCCC3)ccc2nc2n1CCCCC2` the inhibition was 5.39%.
Work on `O=C(O)C12C[C@H]3C[C@@H](C1)CC(n1ncc(N4CCN(c5ccccc5)CC4)c(Cl)c1=O)(C3)C2` yielded an inhibition of -7.44%.
Molecule `Cc1ccc(N=CC2=C(O)CC(c3ccco3)CC2=O)cc1` (stereo not given) has an inhibition of -4.64%.
`CCc1ccc(N=CC2=C(O)CC(c3ccco3)CC2=O)cc1` (stereo not given) gave an inhibition of 81%.
Work on `COC(=O)c1[nH]c2cccc(OC)c2c1NC(=O)CCN1CCC(C(N)=O)CC1` yielded an inhibition of -3.72%.
